GRK2 aptamer HTS = blocks RNA aptamer binding to human GRK2; 330,000 tested, 0.59% active; bead flow cytometry, FAM-aptamer displacement from GRK2; inhibition of aptamer binding, % at 10 µM; P25098;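 active = inhibition of aptamer binding above 40%, roughly 3 SD of noise, on plates passing a quality check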;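 also: median bead fluorescence of bound FAM aptamer so fluorescent compounds give negative values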
Target sequence (P25098 whole entry, looked up): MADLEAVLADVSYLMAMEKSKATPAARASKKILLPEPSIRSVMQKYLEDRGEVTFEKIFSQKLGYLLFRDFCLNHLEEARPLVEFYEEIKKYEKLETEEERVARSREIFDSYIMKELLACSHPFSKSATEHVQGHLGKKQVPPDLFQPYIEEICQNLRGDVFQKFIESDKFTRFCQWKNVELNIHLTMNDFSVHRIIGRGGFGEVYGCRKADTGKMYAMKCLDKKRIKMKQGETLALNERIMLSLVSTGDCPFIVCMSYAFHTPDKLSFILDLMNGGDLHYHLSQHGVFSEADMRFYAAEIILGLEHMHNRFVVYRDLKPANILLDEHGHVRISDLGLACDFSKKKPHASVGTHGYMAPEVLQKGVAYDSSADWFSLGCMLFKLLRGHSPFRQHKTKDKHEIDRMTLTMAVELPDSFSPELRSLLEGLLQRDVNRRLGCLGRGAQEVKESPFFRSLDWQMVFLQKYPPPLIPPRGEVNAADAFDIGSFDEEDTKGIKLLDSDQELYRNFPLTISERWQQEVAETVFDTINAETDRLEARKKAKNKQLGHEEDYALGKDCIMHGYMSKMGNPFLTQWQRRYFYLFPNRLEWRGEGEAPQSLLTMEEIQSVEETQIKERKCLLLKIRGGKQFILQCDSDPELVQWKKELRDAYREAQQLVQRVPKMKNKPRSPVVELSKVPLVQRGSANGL
MEKK2 WT-MEK5 = raises or lowers MEK5 binding to wildtype human MEKK2 PB1 domain; bead flow cytometry, Alexa488-MEK5 binding to MEKK2 WT; actives lie on both sides; binding response (% of control), % at 10 µM; 290,000 tested, 1.1% active; in the data active = binding response below about 67% or above about 130%
MEKK3 PB1 HTS = raises or lowers MEK5 binding to the human MEKK3 PB1 domain; 290,000 tested, 1.4% active; Q99759; bead-based flow cytometry, Alexa488-MEK5 binding to MEKK3; actives lie on both sides; 0 = blocked by unlabeled MEK5, 100 = vehicle; binding response (% of control), % at 10 µM;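 active = binding response more than 3 SD above or below the average of its plate-row segment, actives on both sides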;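 also: Alexa488 bead fluorescence after subtracting the streptavidin-only scavenger bead signal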
MEKK2mut PB1 HTS = signal of MEK5 binding to mutant human MEKK2 PB1 domain; bead flow cytometry, Alexa488-MEK5 binding to MEKK2 mutant; percent response, % at 10 µM; 290,000 tested, 0.35% active; AID 1530; in the data active = percent response above about 24%, passing the limit was not always enough
MEKK2wt confirm = raises or lowers MEK5 binding to wildtype human MEKK2, retest | 5,900 tested, 2.4% active | bead flow cytometry, Alexa488-MEK5 binding to MEKK2 WT; actives lie on both sides | shares compounds with MEKK3 PB1 HTS | binding response (% of control), % at 10 µM; in the data active = binding response below about 16% or above about 210%; inactive = in between
MEKK2mut-MEK5 = signal of MEK5 binding to mutant human MEKK2, retest; shares compounds with MEKK3 PB1 HTS; bead flow cytometry, Alexa488-MEK5 binding to MEKK2 mutant; percent response, % at 10 µM; 5,900 tested, 2% active; in the data active = percent response mostly above about 71%, no sharp cut-off; inactive = mostly below about 38%;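 also: higher means compound restores mutant binding toward wildtype level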
MEKK3 confirm = confirmation of inhibitors of MEK5 binding to human MEKK3; binding response (% of control), % at 10 µM; bead flow cytometry, Alexa488-MEK5 binding to MEKK3; stronger effect = lower value; 5,900 tested, 1.8% active; shares compounds with MEKK3 PB1 HTS; AID 1894;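 active = binding response below 72% of control, or above a set upper limit, though filed actives all read lower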;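 also: 100% = DMSO only wells and 0% = binding blocked by excess unlabeled MEK5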
* hit, by the source's call; / = no result shown; [ ] = another dose, or the depositor's remark. Rows were chosen to be rich in hits. Some 2.5% of all compounds tested hit in one or more screens of this group.

SMILES | GRK2 aptamer HTS | MEKK2 WT-MEK5 | MEKK3 PB1 HTS | MEKK2mut PB1 HTS | MEKK2wt confirm | MEKK2mut-MEK5 | MEKK3 confirm
Cc1c(CNC2CCC(C)CC2)c(C(=O)O)c(C)n1Cc1ccccc1 (stereo not drawn) | 0.0 | 111.0 | 140.0* | 1.0 | 109.0 | 8.0 | 106.0
O=C(Cc1cccs1)NCc1ccc(Cl)cc1Cl | 3.0 | 103.0 | 102.0 | 11.0 | / | / | /
CN1CCN(c2nc(Nc3ccc(F)cc3)nc(Nc3ccc(F)cc3)n2)CC1 | 0.0 | 145.0* | 113.0 | 33.0* | 137.0 | 16.0 | 104.0
Cc1cccc(N2C(=O)C(Oc3ccc(Cl)cc3Cl)C2C(=O)O)c1C (stereo not drawn) | 2.0 | 108.0 | 139.0* | 1.0 | 108.0 | 10.0 | 104.0
O=C(N/N=C/c1ccccc1)NC1CCCCC1 | 0.0 | 102.0 | 67.0*[inhibitor] | 0.0 | 95.0 | -4.0 | 93.0
CCC(C)NC(=O)C1CCN(S(=O)(=O)N2CCCC2)CC1 (stereo not drawn) | 3.0 | -3.0*[inhibitor] | 1.0*[inhibitor] | -20.0 | 98.0 | -4.0 | 100.0
O=C(O)CC(NCc1ccco1)C(=O)OCCc1ccccc1 (stereo not drawn) | 0.0 | 103.0 | 103.0 | 1.0 | / | / | /
Cn1cc(CN2CCN(c3ccccc3)CC2)c2ccccc21 | 1.0 | 92.0 | 73.0*[inhibitor] | -9.0 | 112.0 | 10.0 | 108.0
Nc1cc(=O)[nH]c(SCC(=O)Nc2cc([N+](=O)[O-])ccc2Cl)n1 | 5.0 | 117.0 | 138.0* | 4.0 | 101.0 | 2.0 | 103.0
CCOC(=O)[C@@H]1[C@H]2COc3ccccc3[C@H]2N2C(=O)N(c3cccc(F)c3)C(=O)[C@]12C | 2.0 | 102.0 | 103.0 | -4.0 | / | / | /
CCOc1ncccc1C(=O)OCC(=O)NCc1cccs1 | 2.0 | / | / | / | / | / | /
Cc1cc(N2CCN(C)CC2)nc2ccc(NC(=S)NCCN3CCc4ccccc4C3)cc12 | 0.0 | 158.0* | 110.0 | 26.0 | / | / | /
O=C1c2ccccc2NC2(CCCCC2)N1N=C1CCCCC1 | 4.0 | 90.0 | 75.0*[inhibitor] | -1.0 | 102.0 | 2.0 | 104.0
COc1ccc(CNC(=O)CN2C(=O)COc3ccc(S(=O)(=O)N4CCCCC4)cc32)cc1 | 0.0 | 97.0 | 101.0 | -8.0 | / | / | /
O=S(=O)(c1cc(Cl)ccc1Cl)n1ccnc1 | / | 87.0 | 98.0 | -9.0 | / | / | /
CCn1c(SCC(=O)OC)nnc1-c1c[nH]c2ccccc12 | 0.0 | 116.0 | 129.0* | 22.0 | 100.0 | 3.0 | 100.0
Cc1ccc2occ(/C=N/NC(=O)c3ccc(O)cc3)c(=O)c2c1 | 0.0 | 96.0 | 100.0 | -1.0 | / | / | /
CC(C)c1nnc(NC(=O)C2CCCN2C(=O)Nc2ccccc2[N+](=O)[O-])s1 (stereo not drawn) | 2.0 | 105.0 | 107.0 | -2.0 | / | / | /
COc1cccc(C2=CC(c3cccc(OC)c3OC)n3nnnc3N2)c1 (stereo not drawn) | 2.0 | 87.0 | 80.0*[inhibitor] | -12.0 | 96.0 | 0.0 | 104.0
COc1cccc(N/C(SCc2ccccc2C)=C(/C#N)C(=O)NCc2cccs2)c1 | 4.0 | 97.0 | 130.0* | -1.0 | 83.0 | -21.0 | 84.0
CC1CCN(C(=O)COC(=O)C23CC4CC(CC(O)(C4)C2)C3)CC1 | 0.0 | / | / | / | / | / | /
Cc1ccc(C)c(SCC(=O)N(C)CC(=O)Nc2ccc(N3CCOCC3)cc2)c1 | 2.0 | / | / | / | / | / | /
CN(C)CCN(C(=O)c1ccc(S(=O)(=O)N2CCCC2)cc1)c1nc2ccc(Br)cc2s1 | 0.0 | 138.0* | 107.0 | 18.0 | 177.0 | 50.0 | 109.0
CCNc1nc(N2CCCCC2)nc(-n2nnc(C(=O)OCC)c2C)n1 | 0.0 | 61.0*[inhibitor] | 60.0*[inhibitor] | -12.0 | 67.0 | 0.0 | 101.0
NC(=O)c1ccccc1NC(=O)c1cccc(C(=O)Nc2ccccc2C(N)=O)n1 | 0.0 | / | / | / | / | / | /
SMILES | GRK2 aptamer HTS | MEKK2 WT-MEK5 | MEKK3 PB1 HTS | MEKK2mut PB1 HTS | MEKK2wt confirm | MEKK2mut-MEK5 | MEKK3 confirm
C=CCn1cc(CN2CCC(C(=O)Nc3ccc(Oc4cccnc4)cc3)CC2)c(C)n1 | 0.0 | 108.0 | 104.0 | 4.0 | / | / | /
COC(=O)c1cc(C(=O)OC)cc(N2C(=O)CC(NNC(=O)c3ccc(C)cc3)C2=O)c1 (stereo not drawn) | 3.0 | 89.0 | 61.0*[inhibitor] | -1.0 | 102.0 | 4.0 | 102.0
COC(=O)C(Cc1ccc(O)cc1)NC(=O)C(C)Oc1ccccc1 (stereo not drawn) | 1.0 | -5.0*[inhibitor] | 0.0*[inhibitor] | -39.0 | 106.0 | 8.0 | 107.0
CC(C)(C)CN1CCN(Cc2c[nH]c3ccccc23)CC1CCO (stereo not drawn) | 1.0 | 99.0 | 98.0 | 7.0 | / | / | /
CN(C)CCN(C(=O)c1ccc2ccccc2c1)c1nc2cc3c(cc2s1)OCCO3 | 0.0 | 125.0 | 102.0 | 13.0 | / | / | /
COc1ccc(/C=N/NC(=O)c2ccc(O)cc2)cc1CN1CCCc2ccccc21 | 0.0 | 44.0*[inhibitor] | 97.0 | 24.0 | 88.0 | -9.0 | 103.0
Cc1ccc(CNC(=O)CN(C)S(=O)(=O)c2ccc(F)cc2)cc1 | 1.0 | / | / | / | / | / | /
CN(c1ccc([N+](=O)[O-])cc1/C=N/NC(=O)COc1ccccc1)C1CCCCC1 | 3.0 | 99.0 | 98.0 | -1.0 | / | / | /
CC(C)CNC(=O)c1cccc(NC(=O)c2ccco2)c1 | 0.0 | 99.0 | 101.0 | 1.0 | / | / | /
COc1ccc(CCNC(=O)CC(C)(C)CC2=NS(=O)(=O)c3ccccc3N2)cc1OC | 0.0 | 97.0 | 101.0 | -1.0 | / | / | /
CNC[C@H](CC1CCCCC1)NC[C@H](Cc1ccccc1)NCCC12CC3CC(CC(C3)C1)C2 | 0.0 | 278.0* | 109.0 | 70.0* | 265.0* | 126.0* | 115.0
CCC(=O)NC(=S)Nc1ccc(OC)cc1OC | 3.0 | 110.0 | 134.0* | 0.0 | 95.0 | 1.0 | 94.0
COc1ccc(-c2ccnc(SCC(=O)c3ccc(OC)c(OC)c3)n2)cc1 | 0.0 | 103.0 | 132.0* | 0.0 | 99.0 | 0.0 | 103.0
CCN(CCCNC(=O)CCn1c(=O)[nH]c2ccccc2c1=O)c1ccccc1 | 5.0 | 44.0*[inhibitor] | 34.0*[inhibitor] | -12.0 | 106.0 | 5.0 | 102.0
O=C(c1cccc(F)c1)N1CCc2ccccc2C1 | 0.0 | 100.0 | 100.0 | -1.0 | / | / | /
CC1(C)Cc2c(sc(N)c2C#N)C(C)(C)N1 | 0.0 | 96.0 | 106.0 | -8.0 | / | / | /
CC(=O)c1c(N2CCN(c3ccccc3)CC2)nc(=S)n(-c2ccccc2)c1C | 0.0 | 23.0*[inhibitor] | 82.0 | 11.0 | 93.0 | -7.0 | 94.0
CN(C)C(=O)CCc1ccc2c3c([nH]c2c1)[C@]1(C)[C@@H](C(=O)N2CCOCC2)C[C@H](CC(=O)NCc2cccc(C(F)(F)F)c2)C(=O)N1CC3 | 5.0 | / | / | / | / | / | /

High-throughput results: PubChem, NMMLSC
